From PubChem
Sampled rows, rich in hits. Any-hit rate of the full collection: about 7.4%.
ELG1 genotoxic – inducers of genotoxicity in HEK293T ELG1-luciferase cells. HEK293T ELG1-luciferase reporter, luminescence, 16 h. Potency, µM (doses to about 46 µM), for inactives: at the highest dose activity change, positive = activation, usual class: activators. 330,000 compounds, 1.3% hits; note: % of control where 0% means no effect; nearly all actives have a fitted effect of over 60% in size
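Genotoxicity was scored as increased ELG1-luciferase reporter signal, measured by ONE-Glo luminescence (30 min, room temperature). Compound or vehicle exposure of the HEK293T reporter cells lasted 16 hr at 37°C.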
Rab9 prom act – Rab9 promoter activation; Huh7 Rab9 promoter-luciferase reporter, luminescence, 24 h; Potency, µM (highest dose often 9.22 µM), for the others: at the top dose activation, negative = inhibition, usual class: activators; 320,000 compounds, 2.8% hits; AID 485297; note: % of control where 0% means no effect; nearly all actives have a fitted effect of over 60% in size
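Luminescence read-out: Huh7 cells stably expressing Rab9-luciferase, treated 24 h with compound at 37 °C, then lysed with luciferase reagent for 10 min at ambient before reading.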
NPC1 prom act – NPC1 promoter activation; Potency, µM (doses to about 9.22 µM), inactives show top-dose activation, most hits filed as activators; 320,000 compounds, 2.4% hits; Huh7 NPC1 promoter luciferase reporter, 24 h; AID 485313; note: % of control where 0% means no effect; nearly all actives have a fitted effect of over 60% in size
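Stable NPC1-promoter luciferase Huh7 line; cpd (DMSO) 24 h, 37 °C, 5% CO2; Amplite luciferase reagent 10 min RT; luminescence readout. qHTS format.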
FLuc counter – inhibits or activates purified firefly luciferase, miR-21 counter-screen; P08659; purified FLuc, Km substrates, luminescence inhibition; Potency, µM (highest dose often 57.5 µM), inactives show top-dose activity change, negative = inhibition, hits mostly inhibitors; 360,000 compounds, 6.9% hits;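 note: plate controls were vehicle for no effect and reference inhibitor for full effect; nearly all actives have a fitted effect of over 55% in size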
Target sequence (P08659 whole entry, looked up): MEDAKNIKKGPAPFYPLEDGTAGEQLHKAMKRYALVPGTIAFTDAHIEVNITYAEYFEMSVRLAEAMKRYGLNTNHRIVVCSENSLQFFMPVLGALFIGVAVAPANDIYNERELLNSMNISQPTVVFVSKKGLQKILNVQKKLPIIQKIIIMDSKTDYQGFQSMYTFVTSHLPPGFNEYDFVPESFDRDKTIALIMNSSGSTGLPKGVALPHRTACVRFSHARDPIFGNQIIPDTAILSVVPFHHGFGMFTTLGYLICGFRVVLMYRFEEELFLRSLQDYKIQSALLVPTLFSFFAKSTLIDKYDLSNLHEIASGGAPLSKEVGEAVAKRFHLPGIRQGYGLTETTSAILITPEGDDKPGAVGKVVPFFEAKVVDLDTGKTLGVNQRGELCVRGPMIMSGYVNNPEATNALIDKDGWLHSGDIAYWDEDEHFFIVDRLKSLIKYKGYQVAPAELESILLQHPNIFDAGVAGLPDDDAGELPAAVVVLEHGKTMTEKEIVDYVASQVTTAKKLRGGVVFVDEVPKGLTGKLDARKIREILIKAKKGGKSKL
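Purified P. pyralis luciferase, 10 nM final, with Km-level 10 uM D-luciferin and 10 uM ATP in 50 mM Tris acetate pH 7.5, 10 mM Mg acetate, 0.01% Tween-20, 0.05% BSA; 6-point qHTS titration about 60 µM downward; luminescence read.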
SMN2 splice up – increases expression of the SMN2 splice variant. AID 1458. 210,000 compounds, 2.8% hits. Potency, µM (top dose mostly 46.1 µM), inactives show top-dose activity change, positive = activation, usual class: activators. HEK293 SMN2-luciferase splicing reporter, luminescence, 30-36 h; note: % of control where 0% means no effect; nearly all actives have a fitted effect of over 55% in size
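HEK293 cells carry an SMN2 […]–luciferase reporter in which exon 7 inclusion puts luciferase in frame. Cells were plated 10-12 h before compound addition, then incubated 30-36 h at 37C. ONE-Glo luminescence was read; sodium butyrate at 4.5 mM final served as control.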
* hit, by the source's call; u = inconclusive; x = no result shown; [ ] = another dose, or the depositor's remark. Calls come from the whole dose curve; as a rule, active = well fitted curve in the direction sought with a large enough effect; inconclusive = small, poorly fitted or top-dose-only effect, or another doubt; inactive = no such curve, though single readings can be large; an effect the other way counts as inactive or inconclusive. Potency is the fitted concentration of half-maximal effect.

SMILES	ELG1 genotoxic	Rab9 prom act	NPC1 prom act	FLuc counter	SMN2 splice up
O=C(Nc1cccc(S(=O)(=O)Nc2ccc(Cl)cc2)c1)c1cc2c(s1)CCCC2	-7%	1%	-3%	15µM*	-68%
Cc1cn(C)c(CC(=O)N2CCN(c3ccccc3F)CC2)c1C(=O)O	x	x	x	1%	x
CCCC(=O)Nc1sc(C)c(-c2ccc(OC)cc2)c1C#N	-3%	-2%	-1%	0%	-4%
Cc1ccc(NC(=O)Cn2c(=O)c(C(F)(F)F)nc3ccccc32)c(C)c1	x	x	x	2%	x
O=C(N/N=C/c1cccc(C(F)(F)F)c1)c1ccc(O)cc1	7%	14%	-3%	17µM*	11%
Cc1cccc(SCC(=O)Nc2ccc3c(c2)OCCO3)c1	-1%	4µM*	2µM*	u	x
O=[N+]([O-])c1cccc(N/N=C/c2cccc3ccccc23)c1	12%	12%	5%	19µM*	u
Fc1ccc(-n2[nH]nnc2=S)cc1N1CCCC1	13%	15%	16%	24µM*	1%
CN(Cc1nc(-c2ccccn2)no1)S(=O)(=O)c1ccc(Br)cc1	6%	-2%	-1%	-1%	-19%
CC(=O)N(C)c1ccc(NC(=O)Nc2ccc(C)cc2)cc1	u	u	29%	24µM*	u
Cc1nn(-c2ccc(N3CCCCC3)nn2)c(C)c1CCC(=O)Nc1ccc(F)c(F)c1	1%	2.5µM*	2.5µM*	5.4µM*	x
Cc1cc(-n2ccnc(NCCc3ccc(S(N)(=O)=O)cc3)c2=O)ccc1Br	x	x	x	-2%	x
CN1CCc2c(sc3c2C(=O)NC(c2ccc(OC(=O)c4ccccc4)cc2)N3)C1 (stereo not drawn)	x	x	x	u	16µM*
Clc1ccc(N2CCN(c3cnc4ccccc4n3)CC2)cc1	u	u	u	17µM*	-9%
CC1CCC(NC(=O)Nc2cccs2)CC1 (stereo not drawn)	u	u	3%	15µM*	18%
COc1ccc(NC(=O)CN2CCCCC2)c([N+](=O)[O-])c1	7%	11%	24%	u	29%
O=C(/C=C/c1ccccc1Cl)Nc1ccc2c(c1)C(=O)NC2=O	-4%	2%	-2%	u	-14%
CC(NC(=O)/C(=C\c1cccc([N+](=O)[O-])c1)NC(=O)c1ccco1)C(=O)O (stereo not drawn)	-1%	2%	-1%	15µM*	-21%
COc1cc(OC)cc(C(=O)N2CCN(C(=O)COc3ccc4ccccc4c3)CC2)c1	1%	3%	9%	5.4µM*	-12%
CCN=C1S/C(=C\c2cn(CC(=O)NCc3ccco3)c3ccccc23)C(=O)N1CC	u	-1%	0%	-1%	x
COc1ccc(C2=NN(c3ccccc3)C(c3ccc(OC)c(OC)c3)C2)cc1 (stereo not drawn)	6%	u	27%	u	x
CN(C)c1ccc(/C=N/NC(=O)c2ccn(C)n2)cc1	u	4.5µM*	2.5µM*	3.8µM*	x
Cc1ccnc(NC(=O)CCCNC(=O)c2ccc(Cl)cc2)c1	u	u	u	17µM*	x
Cc1cc(C)n2ncc(/C(N)=N/OC(=O)Nc3ccccc3)c2n1	-8%	0%	-1%	27µM*	x
Cc1ccc(C)c(NC(=O)C(CC(C)C)N2Cc3ccccc3C2=O)c1 (stereo not drawn)	x	x	x	-2%	x
SMILES	ELG1 genotoxic	Rab9 prom act	NPC1 prom act	FLuc counter	SMN2 splice up
O=C(c1ccccc1)c1cccc(NC(=O)c2ccco2)c1	u	4µM*	25%	27µM*	18%
CCCCC(=O)Nc1ccc(NC(=O)c2ccc3c(c2)OCO3)cc1OC	13%	0%	15%	11µM*	29%
Cc1ccc(CNc2nc3nc(C)c(Cl)c(C)n3n2)cc1	x	x	x	x	15%
COc1ccc2nc(NC(=O)CN3CCN(C)CC3)sc2c1	10%	-3%	1%	u	-11%
Fc1cccc(-c2cc3nc4c(c(NCc5ccco5)n3n2)CCCC4)c1	17%	u	u	7.6µM*	11µM*
Cc1ccccc1Nc1c(-c2ccc(N3CCOCC3)cc2)nc2ccccn12	x	x	x	0.24µM*	11µM*
CCCOc1ccc(NC(=O)CC2C(=O)N(c3cccc(OC)c3)C(=O)N2Cc2cccs2)cc1 (stereo not drawn)	x	x	x	-12%	x
Cc1cc(C(=O)Nc2ccc(N3CCOCC3)c(Cl)c2)c(C)o1	u	2.8µM*	u	6.7µM*	x
COc1ccc(Nc2cc(C(=O)NCc3ccccn3)c3ccccc3n2)c(OC)c1	-6%	u	6%	11µM*	1%
O=C(NCC(=O)N1CCCCC1)c1sc2ccccc2c1Cl	u	2.2µM*	1.8µM*	8.5µM*	x
COc1ccc(C2c3[nH]c4ccc(OC)cc4c3CCN2C(=O)Nc2ccccc2)cc1 (stereo not drawn)	x	x	x	0%	x
Cc1ccccc1NC(=O)c1cc2ccccc2o1	7.3µM*	u	4µM*	8.5µM*	x
Cn1c(=O)c2cc(S(=O)(=O)NC(Cc3ccccc3)C(=O)Nc3ccc(F)cc3)ccc2n(C)c1=O (stereo not drawn)	x	x	x	2%	5%
COc1cccc(CN(C)C(=O)c2ccc3c(=O)n4c(nc3c2)CCC4)c1	8%	3%	3%	2%	x
Cc1ccc(-n2ncc3c(N(C)C)ncnc32)cc1Cl	x	x	x	0.76µM*	x
O=C(OCc1csc(-c2ccccc2)n1)c1ccc(O)cc1	u	u	17%	19µM*	21%
Cc1ccc(Cn2c(C)c(CNCC(C)c3ccccc3)c(C(=O)O)c2C)cc1 (stereo not drawn)	x	x	x	-7%	-9%
COc1ccc(NC(=O)N2CC3(CCN(S(C)(=O)=O)CC3)C2)cc1	x	x	x	x	-5%
CCC(=O)Nc1cccc(-n2nnnc2SCC(=O)c2ccc(C)c(C)c2)c1	12%	17%	17%	15µM*	-10%
COc1cccc(NC(=O)c2ccc(OC(F)(F)F)cc2)c1	u	1.8µM*	4µM*	2.4µM*	x
COc1ccccc1N1CCN(c2nc3c(S(=O)(=O)c4ccc(C)c(C)c4)nnn3c3ccc(Cl)cc23)CC1	x	x	x	-3%	-7%
C1=C(CCNc2ncnc3c2[nH]c2ccccc23)CCCC1	6%	-33%	-28%	19µM*	-43%
O=c1c(C=NCCN2CCNCC2)c(-c2ccccc2)[nH]n1-c1ccc([N+](=O)[O-])cc1	13%	u	u	u	x
O=C(Nc1cc(-c2nc3ccccc3s2)ccc1Cl)c1cc2ccccc2o1	x	x	x	u	4%
Cc1ccc(/C=N/NC(=O)c2ccncc2)o1	0%	-8%	1%	0%	-17%
COc1ccc(-n2nc(C(=O)NCC(=O)N3CCN(C)CC3)c3ccccc3c2=O)cc1	4%	0%	-3%	15µM*	x
Cc1cc2c(c(=O)n1-c1ccccc1)C1O[C@](c3ccsc3)(Cc3ccccc31)O2	x	0%[1.84 µM]	1%[1.84 µM]	-16%[11.5 µM]	x
